The campaign covered roughly 310,000 compounds. About 14,000 (4.5%) showed an effect of 50% or more. Effects have a minus sign here. The entries come from a sample that favours strong results as a whole.

Data on 40 molecules can be found in PMC4336329 (PLoS ONE, 2015).
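Further: peak tail current of the secondary pulse compared with the same well before compound.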

The target of this assay is human ether-à-go-go-related gene (hERG) potassium channel (human, UniProt Q12809). Description: primary screen, population patch clamp on CHO cells stably expressing hERG; higher = less effect of the substance.
Chain of human ether-à-go-go-related gene (hERG) potassium channel (Q12809 whole entry, looked up): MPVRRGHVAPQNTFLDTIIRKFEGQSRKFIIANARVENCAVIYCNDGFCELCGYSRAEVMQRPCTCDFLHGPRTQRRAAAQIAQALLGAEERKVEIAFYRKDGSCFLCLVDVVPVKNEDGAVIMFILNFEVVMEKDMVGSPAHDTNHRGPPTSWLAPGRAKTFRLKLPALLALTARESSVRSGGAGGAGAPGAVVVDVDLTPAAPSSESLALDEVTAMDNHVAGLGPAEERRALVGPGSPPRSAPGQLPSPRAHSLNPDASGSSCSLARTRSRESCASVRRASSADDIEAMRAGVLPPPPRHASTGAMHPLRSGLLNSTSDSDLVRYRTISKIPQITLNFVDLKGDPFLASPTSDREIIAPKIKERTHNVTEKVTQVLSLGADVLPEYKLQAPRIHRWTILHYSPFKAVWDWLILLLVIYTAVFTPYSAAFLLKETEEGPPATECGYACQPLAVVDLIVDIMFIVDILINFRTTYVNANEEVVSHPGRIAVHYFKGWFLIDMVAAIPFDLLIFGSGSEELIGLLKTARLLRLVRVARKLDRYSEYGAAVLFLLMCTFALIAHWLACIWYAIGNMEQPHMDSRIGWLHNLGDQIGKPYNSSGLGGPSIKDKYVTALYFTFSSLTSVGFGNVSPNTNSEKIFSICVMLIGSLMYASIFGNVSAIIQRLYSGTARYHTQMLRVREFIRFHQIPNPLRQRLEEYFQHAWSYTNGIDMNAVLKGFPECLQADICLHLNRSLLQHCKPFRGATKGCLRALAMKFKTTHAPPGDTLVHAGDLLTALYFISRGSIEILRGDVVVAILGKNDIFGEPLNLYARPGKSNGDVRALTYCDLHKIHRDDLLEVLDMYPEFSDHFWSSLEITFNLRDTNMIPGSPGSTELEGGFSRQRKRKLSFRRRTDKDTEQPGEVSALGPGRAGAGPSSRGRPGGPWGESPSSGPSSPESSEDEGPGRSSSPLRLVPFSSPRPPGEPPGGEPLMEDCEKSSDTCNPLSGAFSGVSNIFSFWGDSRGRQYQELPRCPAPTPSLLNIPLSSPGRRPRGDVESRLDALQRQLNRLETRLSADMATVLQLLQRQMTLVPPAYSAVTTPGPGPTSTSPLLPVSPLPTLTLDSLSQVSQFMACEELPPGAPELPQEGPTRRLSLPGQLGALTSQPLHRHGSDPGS
Regarding `CCc1ccc(N(CC(=O)NC(C)C)C(=O)CCC(=O)Nc2nccs2)cc1`, the “hERG current change (%, negative = inhibition) at 10uM” value was 13.4%.

`CN1CCN(C(=O)c2cc3ccccc3oc2=O)CC1`: the “hERG current change (%, negative = inhibition) at 10uM” value is given as 6.08%.

For the molecule `COC(=O)CCC(=O)NC1CC(C)(C)Cc2c1cnn2-c1ccccc1` (stereo not shown), the “hERG current change (%, negative = inhibition) at 10uM” value is on record as -12%.

Turning to `Cc1ccccc1N1C(=O)CSC1=C(C#N)C#N`, the “hERG current change (%, negative = inhibition) at 10uM” value is listed as 18.3%.

On to `Cc1ccc(-c2nn3nnnc3c3ccccc23)cc1C`, for which the “hERG current change (%, negative = inhibition) at 10uM” value was -1.31%.

Consider `CCN(CC)S(=O)(=O)c1cc(C)ccc1SC`, for which the “hERG current change (%, negative = inhibition) at 10uM” value is on record as 12.1%.

With `NS(=O)(=O)c1ccc(CCNC(=O)C2Cc3ccccc3CN2C(=O)c2ccco2)cc1` (stereo not shown), the “hERG current change (%, negative = inhibition) at 10uM” value is on record as 9.39%.

Regarding `C/C=C/c1ccc(OCC(O)CN2CCCCCCC2)c(OC)c1` (stereo not shown), the “hERG current change (%, negative = inhibition) at 10uM” value turned out to be -35.4%.

For `O=C(Nc1ccccc1C(=O)O)c1cc(S(=O)(=O)N2CCOCC2)cs1`, the “hERG current change (%, negative = inhibition) at 10uM” value is -66.4%.

Take `COc1ccc(C(=O)NCC(=O)NCC(=O)OCc2ccc(Cl)cc2)cc1`: the “hERG current change (%, negative = inhibition) at 10uM” value is recorded as -6.07%.

On to `CCN1CCN(c2oc(-c3ccco3)nc2C#N)CC1`, for which the “hERG current change (%, negative = inhibition) at 10uM” value is -24.1%.

Regarding `O=C(NCc1cccs1)c1nc2c(nnn2Cc2ccccc2Cl)c(=O)[nH]1`, the “hERG current change (%, negative = inhibition) at 10uM” value is 5.42%.

Regarding `O=C(CN1CCN(S(=O)(=O)c2ccc(Br)cc2)CC1)N/N=C/c1ccccc1C(=O)O`, the “hERG current change (%, negative = inhibition) at 10uM” value was determined as 14.2%.

As to `CN(C)S(=O)(=O)c1ccc(NC(=O)c2ccc(Br)o2)cc1`, the “hERG current change (%, negative = inhibition) at 10uM” value is reported as -9.84%.

As for `O=C(CSc1nc2ccccc2c(=O)n1CC1CCCO1)NCCc1ccccc1` (stereo not shown), the “hERG current change (%, negative = inhibition) at 10uM” value is listed as 7.48%.

In the case of `O=C(c1cccnc1)N1CCN(c2ccc([N+](=O)[O-])cc2Cl)CC1`, the “hERG current change (%, negative = inhibition) at 10uM” value is reported as -65%.

Turning to `C/C(=C\[C@@H](NP(=O)(c1ccccc1)c1ccccc1)c1ccccc1)CO[Si](c1ccccc1)(c1ccccc1)C(C)(C)C`, the “hERG current change (%, negative = inhibition) at 10uM” value stood at 5.58%.

With `CCCN1CCN(C(=O)Cn2c(=O)oc3cc(S(=O)(=O)NCc4ccccc4)ccc32)CC1`, the “hERG current change (%, negative = inhibition) at 10uM” value is listed as -6.53%.

Turning to `c1coc(CNCCCN2CCOCC2)c1`, the “hERG current change (%, negative = inhibition) at 10uM” value is given as -0.128%.

`CC1CC(C)CN(C(=S)Nc2ccc(SC(F)F)cc2)C1` (stereo not shown): the “hERG current change (%, negative = inhibition) at 10uM” value was -51.8%.

Take `C/C=C/c1ccc(OCCCCN2CCC(C)CC2)c(OC)c1`: the “hERG current change (%, negative = inhibition) at 10uM” value is reported as -68.1%.

Take `CC(C)NC(=O)NC(=O)CSc1ncccn1`: the “hERG current change (%, negative = inhibition) at 10uM” value came to 15.7%.

`CCCCCn1c(N2CCN(c3cccc(Cl)c3)CC2)nc2c1c(=O)[nH]c(=O)n2C`: the “hERG current change (%, negative = inhibition) at 10uM” value was -29.2%.

`N/C(=N\OC(=O)/C=C/c1ccccc1)c1ccccc1`: the “hERG current change (%, negative = inhibition) at 10uM” value is 3.82%.

Consider `CC(=O)c1ccc(NC(=O)Nc2ccccc2)cc1`, for which the “hERG current change (%, negative = inhibition) at 10uM” value turned out to be -2.03%.

On to `O=c1n(-c2ccc(Br)cc2)cnn1-c1ncccc1[N+](=O)[O-]`, for which the “hERG current change (%, negative = inhibition) at 10uM” value was determined as -22.1%.

With `Cc1nc2ccccn2c1C(=O)NNC(=O)Nc1cccc(C(F)(F)F)c1`, the “hERG current change (%, negative = inhibition) at 10uM” value is -11%.

On to `COc1ccc(-c2c(NC(=O)c3ccco3)oc3ccc(Cl)cc3c2=O)cc1`, for which the “hERG current change (%, negative = inhibition) at 10uM” value is given as 19.7%.

`CN1CCC(OC(=O)Cc2ccccc2)CC1.Cl`: the “hERG current change (%, negative = inhibition) at 10uM” value is reported as 5.22%.

With `COc1cccc(C(=O)Nc2ccccc2C(=O)NC2CC2)c1`, the “hERG current change (%, negative = inhibition) at 10uM” value came out at 0.677%.

For the molecule `O=C(CSC(=S)N1CCOCC1)Nc1nccs1`, the “hERG current change (%, negative = inhibition) at 10uM” value was -1.54%.

`Cl.O=C(OCC1CCCN2CCCCC12)c1ccc2c(c1)OCO2` (stereo not shown): the “hERG current change (%, negative = inhibition) at 10uM” value was -22.8%.

In the case of `CCOC(=O)C1C(=O)NC(N2CCN(CC)CC2)=NC1c1ccccc1` (stereo not shown), the “hERG current change (%, negative = inhibition) at 10uM” value is 16.8%.

In the case of `COc1cc(CCC(=O)Nc2cc(Cl)ccc2N2CCN(C)CC2)cc(OC)c1OC`, the “hERG current change (%, negative = inhibition) at 10uM” value was found to be -10.2%.

In the case of `Cc1nc(N2CCN(C(=O)c3ccc(Cl)cc3)CC2)c(C#N)c2c1COC(C)(C)C2`, the “hERG current change (%, negative = inhibition) at 10uM” value is -60.8%.

For the molecule `CCOC(=O)c1sc(NC(=O)c2ccncc2)c(C#N)c1C`, the “hERG current change (%, negative = inhibition) at 10uM” value is 22.8%.

Turning to `Cc1ccccc1CN1CCN(CC2CC2)CC1CCO` (stereo not shown), the “hERG current change (%, negative = inhibition) at 10uM” value is recorded as -4.79%.

With `COc1ccc(S(=O)(=O)N2CCOC23CCN(S(=O)(=O)c2ccc([N+](=O)[O-])cc2)CC3)cc1`, the “hERG current change (%, negative = inhibition) at 10uM” value is listed as -62%.

With `COc1ccc(-n2ccnc2SCC(=O)NCc2ccc3c(c2)OCO3)cc1`, the “hERG current change (%, negative = inhibition) at 10uM” value was -7.81%.

With `CCC(=O)c1ccc(OCC(O)CNC(C)c2ccccc2)cc1` (stereo not shown), the “hERG current change (%, negative = inhibition) at 10uM” value is -14.7%.
